According to PubChem BioAssay AID701 (PCMD, 2007):
Screen size: about 33,000 compounds; about 70 (0.2%) were called active. Cut-off read from the data, not from the text of the source: active = inhibition above about 30%; inactive = the rest. These entries were drawn from the full list.

biological target: Coagulation factor XII (Homo sapiens) (UniProt P00748); experiment: human FXIIa protease inhibitors, primary screen, biochemical, single well (AID 701); conditions: purified human FXIIa, AMC substrate fluorescence, 2 h; at 10 µM; hits give high values;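 note: 0% = enzyme with vehicle only and 100% = no enzyme blank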
Sequence (P00748 20-372 limits assumed): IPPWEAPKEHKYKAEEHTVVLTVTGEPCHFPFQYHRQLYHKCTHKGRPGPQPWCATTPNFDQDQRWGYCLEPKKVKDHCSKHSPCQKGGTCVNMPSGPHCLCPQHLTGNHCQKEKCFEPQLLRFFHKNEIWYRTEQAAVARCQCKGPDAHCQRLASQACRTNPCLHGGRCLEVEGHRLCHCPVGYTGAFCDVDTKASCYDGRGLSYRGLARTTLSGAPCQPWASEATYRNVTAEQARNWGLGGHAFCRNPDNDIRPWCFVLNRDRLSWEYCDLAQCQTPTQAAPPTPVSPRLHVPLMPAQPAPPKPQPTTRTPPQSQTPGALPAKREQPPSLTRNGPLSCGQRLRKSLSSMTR
Sequence (P00748 373-615 limits assumed): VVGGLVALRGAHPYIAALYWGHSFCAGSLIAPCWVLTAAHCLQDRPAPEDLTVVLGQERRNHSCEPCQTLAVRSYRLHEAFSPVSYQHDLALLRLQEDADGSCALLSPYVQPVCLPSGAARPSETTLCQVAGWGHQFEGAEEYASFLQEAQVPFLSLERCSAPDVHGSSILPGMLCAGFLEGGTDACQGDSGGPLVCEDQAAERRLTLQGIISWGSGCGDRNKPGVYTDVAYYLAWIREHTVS

Row | SMILES | inhibition
1 | O=C(O)CCN=C1CCc2ccccc2N1 | 6.9% (inactive)
2 | O=C(NCc1ccccc1Cl)c1csc2c1CCCCC2 | 5.87% (inactive)
3 | CC1(C)N=C(c2ccccn2)C(C)(C)N1O | -0.08% (inactive)
4 | O=C(NCc1ccco1)C1(c2ccc(Cl)cc2)CCCC1 | 1.49% (inactive)
5 | CNC(=O)c1nnc(Cc2ccc(Cl)cc2)o1 | 2.02% (inactive)
6 | O=C(c1ccc2c(c1)OCO2)N1CCOCC1 | 0.77% (inactive)
7 | CCN1C(=O)/C(=C\N2CCOCC2)SC1=S | 7.15% (inactive)
8 | CC1(C)COC(c2cccn2Cc2ccccc2Cl)=N1 | 6.11% (inactive)
9 | O=C(CN1CCSCC1)N/N=C/c1ccc(F)cc1F | 13.2% (inactive)
10 | COc1ccc(Cl)cc1C(=O)NCc1cn(C)nc1C | 7.49% (inactive)
11 | COc1ccc(CNc2ccc3c(c2)CCC3)cc1OC | 4.51% (inactive)
12 | O=C1/C(=C\Nc2ccccc2)CCN1c1ncccn1 | 11.1% (inactive)
13 | N#Cc1cccc(NC(=O)CCC2CCCC2)c1 | 5.6% (inactive)
14 | O=C(NC1CCCC1)C(c1ccccn1)N(C(=O)c1csnn1)C1CCCC1 (configuration not stated) | -12% (inactive)
15 | Cc1cc(C(F)F)n2nc(C(=O)Nc3ccc(S(=O)(=O)NC45CC6CC(CC(C6)C4)C5)cc3)nc2n1 | 3.77% (inactive)
16 | CCOc1ccc(C(O)Cn2c(=N)n(CCN3CCCCC3)c3ccccc32)cc1 (configuration not stated) | -17.3% (inactive)
17 | Cc1cc(C(F)(F)F)n2ncc(-c3ccccc3)c2n1 | 4.27% (inactive)
18 | CCC1(CC)Cc2ccccc2-c2nc3ccccc3c(=O)n21 | -9.34% (inactive)
19 | Cc1ccc(NS(=O)(=O)c2c(C)[nH]c(=O)[nH]c2=O)cc1C | 5.29% (inactive)
20 | CC(C)NC(=O)CSc1nnc(COc2ccccc2Cl)o1 | 6.2% (inactive)
21 | CCOC(=O)N1CCC(N(CCOC)C(=O)Nc2ccc(C)c(C)c2)CC1 | 11% (inactive)

Row | SMILES | inhibition
22 | N#C/C(=C\c1ccccc1)c1n[nH]c(Cn2cncn2)n1 | 3.67% (inactive)
23 | CCOC(=O)c1cnc(SCc2nc(N)nc(Nc3ccc(OC)cc3)n2)nc1N | 2.04% (inactive)
24 | O=C(N/N=C/C=C/c1ccccc1)C1CC1(c1ccccc1)c1ccccc1 (configuration not stated) | 7.46% (inactive)
25 | CCOc1ccc(NC(=O)N(CC(C)C)CC(C)C)cc1 | 3.85% (inactive)
26 | CCC(C)NC(=O)C1CCCN(C(=O)NC2CCCCC2)C1 (configuration not stated) | 5.82% (inactive)
27 | O=C(CC12CC3CC(CC(C3)C1)C2)Nc1ccc2c(c1)COC2=O | 3.57% (inactive)
28 | COc1ccc(C)cc1N(C)C(=O)c1coc(=O)c2ccccc12 | 1.74% (inactive)
29 | C=CCNC(=O)C1CC=CCC1C(=O)O (configuration not stated) | 5.98% (inactive)
30 | CC1CC(C)CN(CC(=O)N2c3ccccc3CCc3ccccc32)C1 (configuration not stated) | -2.18% (inactive)
31 | COC(CNC(=O)Cn1ncc2ccsc2c1=O)OC | 8.94% (inactive)
32 | Cc1cccc(C)c1NC(=O)CSc1nnc(-c2ccccc2)n1Cc1ccc2c(c1)OCO2 | 7.65% (inactive)
33 | CC1(C)CC(CC(=O)O)C(=O)O1 (configuration not stated) | -10.1% (inactive)
34 | COc1ccccc1-c1nc(C#N)c(N2CCC(C(N)=O)CC2)o1 | -1.38% (inactive)
35 | COc1ccc(Br)cc1CN1CCN(C(=O)c2cccc(OC)c2OC)CC1 | 6.66% (inactive)
36 | O=C(CCN1c2ccccc2Sc2ccccc21)Nc1ccccc1 | 4.62% (inactive)
37 | COc1ccc(NC(=O)C(CC(C)C)NS(=O)(=O)c2ccc3c(c2)CCN3C(C)=O)cc1OC (configuration not stated) | 5.4% (inactive)
38 | CCOC(=O)c1ccc2c(c1)nc(C)n2CC | 2.03% (inactive)
39 | CCCNC(=O)c1ccc(Cl)c(Cl)c1 | 3.09% (inactive)
40 | CCCCc1nnc(NC(=O)CS(=O)(=O)Cc2ccccc2)s1 | 2.19% (inactive)
41 | N#C/C(=C(\O)CCl)c1nnc2n1CCCCC2 | 1.09% (inactive)
42 | Cc1ccc(-n2nc3c(c2NC(=O)CCC2CCCCC2)CS(=O)C3)cc1 (configuration not stated) | 2.44% (inactive)
